Source: PubChem BioAssay (NCATS)
A number with no mark means an inactive call. For part of these data: Results with a measured potency or affinity are listed apart. Active and inactive are the calls of the source. How the calls were made is not given here.

Conditions: Ebola virus entry assay, green fluorescence channel
Wherever efficacy is given: 0% is about no effect.

Row | Compound | efficacy [%]
1 | COc1ccc2c3c1O[C@H]1[C@H](O)CC[C@H]4[C@@H](C2)N(C)CC[C@@]341 | -11.3
2 | O=c1cc[nH]c(=O)[nH]1 | 11.9
3 | C[C@H]1C[C@H](O)c2ccsc2S1(=O)=O | 20.1
4 | CCN(CCO)CCn1c(Cc2ccccc2)nc2c1c(=O)n(C)c(=O)n2C | 27.5
5 | Cc1cc(CCCOc2c(C)cc(-c3noc(C(F)(F)F)n3)cc2C)on1 | 12.1
6 | O=C(NCCO[N+](=O)[O-])c1cccnc1 | -12.5
7 | COc1cc(CCN)cc(OC)c1OC | 10.5
8 | CC(CCc1ccc2c(c1)OCO2)NN (stereo not drawn) | 17.5
9 | CCCCCCCCCCCCCCCC(=O)O | -6.91
10 | CC(=O)Nc1ccccc1 | -20.9
11 | C=CCC1(C(C)CC)C(=O)NC(=O)NC1=O (stereo not drawn) | 14.7
12 | CC(C(=O)O)c1ccc2c(c1)[nH]c1ccc(Cl)cc12 (stereo not drawn) | -20.7
13 | Cc1ccc2ccc(Cl)cc2n1 | 18.4
14 | CCCCCCCCCCCCOCCO | -11.3
15 | O=C(O)CCCCCCCC(=O)O | 17.2
16 | NNC(=O)c1ccncc1 | 13.1
17 | CC(=O)Nc1ccc(OC(=O)c2ccccc2OC(C)=O)cc1 | -28.5
18 | CC1(C)C(C=C(Cl)Cl)C1C(=O)OC(C#N)c1cccc(Oc2ccccc2)c1 (stereo not drawn) | -14.1
19 | CCCCCCOc1ccccc1C(N)=O | -13.5
20 | COc1cccc(OC)c1C(=O)N[C@@H]1C(=O)N2[C@@H]1SC(C)(C)[C@@H]2C(=O)O | 19.6

Row | Compound | efficacy [%]
21 | O=C(CO)[C@@H](O)[C@H](O)[C@@H](O)CO | 18.6
22 | COc1ccc(C(=O)NCc2ccc(OCCN(C)C)cc2)cc1OC | -7.96
23 | O=C(Oc1ccccc1C(=O)O)c1ccccc1O | 10
24 | COc1ccc(S(=O)(=O)Nc2nnc(CC(C)C)s2)cc1 | -19
25 | N=C(N)N | 19.5
26 | Cc1onc(-c2c(Cl)cccc2Cl)c1C(=O)Cl | -15.7
27 | CC(=O)OC[C@H]1O[C@@H](OC(C)=O)[C@H](OC(C)=O)[C@@H]1OC(C)=O | 18.7
28 | CN1CC[C@]23c4c5ccc(O)c4O[C@H]2[C@@H](O)CC[C@H]3[C@H]1C5 | 13.6
29 | Cc1ccc(S(=O)(=O)NC(=O)NC2CCCCCCC2)cc1 | -10.6
30 | CC(=O)CC/C=C(\C)CC/C=C(\C)CC/C=C(\C)CCC=C(C)C | -14.5
31 | C[N+]1(CCF)[C@@H]2CC[C@H]1CC(OC(=O)C(O)(c1ccccc1)c1ccccc1)C2 (stereo partly drawn) | -17.5
32 | O=C(O)c1[nH]n(-c2ccc(S(=O)(=O)O)cc2)c(=O)c1N=Nc1ccc(S(=O)(=O)O)cc1 | 23
33 | COc1ccc(C(=O)N2CCN(CC(=O)N3CCOCC3)CC2)cc1 | -11.2
34 | CC[N+](CC)(CCNC(=O)C(=O)NCC[N+](CC)(CC)Cc1ccccc1Cl)Cc1ccccc1Cl | -9.71
35 | CC(=O)[C@H]1CC[C@H]2[C@@H]3C[C@H](C)C4=CC(=O)CC[C@]4(C)[C@H]3[C@@H](O)C[C@]12C | -17.9
36 | Clc1ccccc1N1CCNCC1 | -17.1
37 | Cc1cccc(C)c1NC(=O)CN1CCCCCC1 | -23
38 | C[C@]12Cc3cn[nH]c3C[C@@H]1CC[C@@H]1[C@@H]2CC[C@@]2(C)[C@H]1CC[C@]2(C)O | 8.25
39 | COc1ccc(NS(=O)(=O)c2ccc(N)cc2)nn1 | 8.59

Conditions: Ebola virus entry assay, blue channel fluorescence

Row | Compound | outcome
40 | COc1ccc2c3c1O[C@H]1[C@H](O)CC[C@H]4[C@@H](C2)N(C)CC[C@@]341 | inactive
41 | O=c1cc[nH]c(=O)[nH]1 | inactive
42 | C[C@H]1C[C@H](O)c2ccsc2S1(=O)=O | inactive
43 | CCN(CCO)CCn1c(Cc2ccccc2)nc2c1c(=O)n(C)c(=O)n2C | inactive
44 | Cc1cc(CCCOc2c(C)cc(-c3noc(C(F)(F)F)n3)cc2C)on1 | inactive
45 | O=C(NCCO[N+](=O)[O-])c1cccnc1 | inactive
46 | COc1cc(CCN)cc(OC)c1OC | inactive
47 | CC(CCc1ccc2c(c1)OCO2)NN (stereo not drawn) | inactive
48 | CCCCCCCCCCCCCCCC(=O)O | inactive
49 | CC(=O)Nc1ccccc1 | inactive
50 | C=CCC1(C(C)CC)C(=O)NC(=O)NC1=O (stereo not drawn) | inactive
51 | CC(C(=O)O)c1ccc2c(c1)[nH]c1ccc(Cl)cc12 (stereo not drawn) | inactive
52 | Cc1ccc2ccc(Cl)cc2n1 | inactive
53 | CCCCCCCCCCCCOCCO | inactive
54 | O=C(O)CCCCCCCC(=O)O | inactive
55 | NNC(=O)c1ccncc1 | inactive
56 | CC(=O)Nc1ccc(OC(=O)c2ccccc2OC(C)=O)cc1 | inactive
57 | CC1(C)C(C=C(Cl)Cl)C1C(=O)OC(C#N)c1cccc(Oc2ccccc2)c1 (stereo not drawn) | inactive
58 | CCCCCCOc1ccccc1C(N)=O | inactive
59 | COc1cccc(OC)c1C(=O)N[C@@H]1C(=O)N2[C@@H]1SC(C)(C)[C@@H]2C(=O)O | inactive

Row | Compound | outcome
60 | O=C(CO)[C@@H](O)[C@H](O)[C@@H](O)CO | inactive
61 | COc1ccc(C(=O)NCc2ccc(OCCN(C)C)cc2)cc1OC | inactive
62 | O=C(Oc1ccccc1C(=O)O)c1ccccc1O | inactive
63 | COc1ccc(S(=O)(=O)Nc2nnc(CC(C)C)s2)cc1 | inactive
64 | N=C(N)N | inactive
65 | Cc1onc(-c2c(Cl)cccc2Cl)c1C(=O)Cl | inactive
66 | CC(=O)OC[C@H]1O[C@@H](OC(C)=O)[C@H](OC(C)=O)[C@@H]1OC(C)=O | inactive
67 | CN1CC[C@]23c4c5ccc(O)c4O[C@H]2[C@@H](O)CC[C@H]3[C@H]1C5 | inactive
68 | Cc1ccc(S(=O)(=O)NC(=O)NC2CCCCCCC2)cc1 | inactive
69 | CC(=O)CC/C=C(\C)CC/C=C(\C)CC/C=C(\C)CCC=C(C)C | inactive
70 | C[N+]1(CCF)[C@@H]2CC[C@H]1CC(OC(=O)C(O)(c1ccccc1)c1ccccc1)C2 (stereo partly drawn) | inactive
71 | O=C(O)c1[nH]n(-c2ccc(S(=O)(=O)O)cc2)c(=O)c1N=Nc1ccc(S(=O)(=O)O)cc1 | inactive
72 | COc1ccc(C(=O)N2CCN(CC(=O)N3CCOCC3)CC2)cc1 | inactive
73 | CC[N+](CC)(CCNC(=O)C(=O)NCC[N+](CC)(CC)Cc1ccccc1Cl)Cc1ccccc1Cl | inactive
74 | CC(=O)[C@H]1CC[C@H]2[C@@H]3C[C@H](C)C4=CC(=O)CC[C@]4(C)[C@H]3[C@@H](O)C[C@]12C | inactive
75 | Clc1ccccc1N1CCNCC1 | inactive
76 | Cc1cccc(C)c1NC(=O)CN1CCCCCC1 | inactive
77 | C[C@]12Cc3cn[nH]c3C[C@@H]1CC[C@@H]1[C@@H]2CC[C@@]2(C)[C@H]1CC[C@]2(C)O | inactive
78 | COc1ccc(NS(=O)(=O)c2ccc(N)cc2)nn1 | inactive
